Test results taken from PubChem BioAssay (NCATS).
Where “and” joins values, the source holds several entries; their conditions need not be identical. Identical values can stand only once. Records with an inconclusive call do not appear. A call without a number means that no potency is given here. Values without a mark were called inactive. Calls of active or inactive are those of the source. Calls come from the whole dose curve; as a rule, active = well fitted inhibition curve with a large enough effect; inconclusive = small, poorly fitted or top-dose-only effect; inactive = flat fitted curve, though single readings scatter.

Legend:
NIH3T3 [1] = test: Cytotoxic Profiling of Annotated Libraries Using Quantitative High-Throughput Screening (AID 1296008); conditions: Five cell lines viability, CellTiter-Glo ATP luminescence, 48-72 h; max response: active compounds read low
In short: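 Cytotoxicity was measured as CellTiter-Glo ATP luminescence, read after 10 min at room temperature. Compound treatment of the cells lasted 48 or 72 hr at 37 degrees Celsius in a qHTS format.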

HEK293T = test: qHTS assay to identify novel small-molecules to repurpose for Merkel cell carcinoma treatment (AID 1296009); conditions: MCC and control cell lines, CellTiter-Glo viability, 72 h; at 44.8 µM (top of the series)
In short: (§1)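 Cell viability measured by CellTiter-Glo following 72 hr compound treatment at 37 degree celsius, with NPC and MIPE libraries tested in 8- and 11-point concentration series.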

MCC-13 = test: as above; conditions: MCC and control cell lines, CellTiter-Glo viability, 72 h; series mostly up to 46 µM
In short: as §1

MCC-26 = test: as above; conditions: MCC and control cell lines, CellTiter-Glo viability, 72 h; series mostly up to 46 µM
In short: as §1

MKL-1 = test: as above; conditions: MCC and control cell lines, CellTiter-Glo viability, 72 h; series mostly up to 46 µM
In short: as §1

MKL-2 = test: as above; conditions: MCC and control cell lines, CellTiter-Glo viability, 72 h; series mostly up to 46 µM
In short: as §1

UISO = test: as above; conditions: MCC and control cell lines, CellTiter-Glo viability, 72 h; series mostly up to 46 µM
In short: as §1

WaGa = test: as above; conditions: MCC and control cell lines, CellTiter-Glo viability, 72 h; series mostly up to 46 µM
In short: as §1

NIH3T3 [2] = test: as above; conditions: MCC and control cell lines, CellTiter-Glo viability, 72 h; at 44.8 µM (top of the series) unless noted
In short: as §1

HACAT = test: as above; conditions: MCC and control cell lines, CellTiter-Glo viability, 72 h; at 44.8 µM (top of the series) unless noted
In short: as §1
Note: nearly all actives have a fitted effect of over 60% in size.
Potency is the fitted concentration of half-maximal effect.

Q: With `CCN(CC)CCOc1ccc(C(=C(Cl)c2ccccc2)c2ccccc2)cc1` as the molecule, how does the max response (NIH3T3 [1]) read?
A: 2.62%

Q: And the outcome (HEK293T)?
A: inactive

Q: What about the Potency (MCC-13) of the same molecule?
A: inactive

Q: What about the Potency (MCC-26) of the same molecule?
A: inactive

Q: What about the Potency (MKL-1) of the same molecule?
A: inactive

Q: And the Potency (MKL-2)?
A: inactive

Q: What about the Potency (UISO) of the same molecule?
A: inactive

Q: What about the Potency (WaGa) of the same molecule?
A: inactive

Q: Which max response (NIH3T3 [1]) does the source give for `c1ccc2c(-c3cnn4cc(-c5ccc(N6CCNCC6)cc5)cnc34)ccnc2c1` here?
A: -102%

Q: And the Potency (MCC-13)?
A: 10.5 µM (active)

Q: What about the Potency (MCC-26) of the same molecule?
A: 8.33 µM (active)

Q: What about the Potency (MKL-1) of the same molecule?
A: 2.96 µM (active)

Q: `Nc1ncnc2ccccc12` was tested. Which max response (NIH3T3 [1]) did it give?
A: -0.365%

Q: What about the outcome (HEK293T) of the same molecule?
A: inactive

Q: What about the Potency (MCC-13) of the same molecule?
A: inactive

Q: And the Potency (MCC-26)?
A: inactive

Q: And the Potency (MKL-1)?
A: inactive

Q: And the Potency (MKL-2)?
A: inactive

Q: And the Potency (UISO)?
A: inactive

Q: And the Potency (WaGa)?
A: inactive

Q: `CC[C@@H]1C=C(C)C[C@H](C)C[C@H](OC)[C@H]2O[C@@](O)(C(=O)C(=O)N3CCCC[C@@H]3C(=O)O[C@H](C(C)=C[C@@H]3CC[C@H](Cl)[C@H](OC)C3)[C@H](C)[C@@H](O)CC1=O)[C@H](C)C[C@H]2OC` was tested. Which max response (NIH3T3 [1]) did it give?
A: -7.01%

Q: What about the Potency (MCC-13) of the same molecule?
A: inactive

Q: What about the Potency (MCC-26) of the same molecule?
A: inactive

Q: `O=C(O)C(O)Cc1ccc(O)c(O)c1` (stereo not drawn) was tested. Which max response (NIH3T3 [1]) did it give?
A: -0.893%

Q: What about the outcome (HEK293T) of the same molecule?
A: inactive

Q: What about the Potency (MCC-13) of the same molecule?
A: inactive

Q: What about the Potency (MCC-26) of the same molecule?
A: inactive

Q: And the Potency (MKL-1)?
A: inactive

Q: What about the Potency (MKL-2) of the same molecule?
A: inactive

Q: What about the Potency (UISO) of the same molecule?
A: inactive

Q: What about the Potency (WaGa) of the same molecule?
A: inactive

Q: With `C[N+](C)(C)CCCCCC[N+](C)(C)C` as the molecule, how does the outcome (NIH3T3 [1]) read?
A: inactive

Q: And the outcome (HEK293T)?
A: inactive

Q: And the Potency (MCC-13)?
A: inactive

Q: What about the Potency (MCC-26) of the same molecule?
A: inactive

Q: What about the Potency (MKL-1) of the same molecule?
A: inactive

Q: And the Potency (MKL-2)?
A: inactive

Q: And the outcome (NIH3T3 [2])?
A: inactive

Q: And the Potency (UISO)?
A: inactive

Q: And the Potency (WaGa)?
A: inactive

Q: With `O=c1c(O)c(-c2ccc(O)cc2)oc2cc(O)cc(O)c12` as the molecule, how does the max response (NIH3T3 [1]) read?
A: -2.9%

Q: What about the outcome (HEK293T) of the same molecule?
A: inactive

Q: And the Potency (MCC-13)?
A: inactive

Q: And the Potency (MCC-26)?
A: inactive

Q: And the Potency (WaGa)?
A: 3.72 µM (active)

Q: With `O=C1NC(=O)C(=Cc2ccc3nccnc3c2)S1` as the molecule, how does the max response (NIH3T3 [1]) read?
A: -9.21%

Q: What about the Potency (MCC-13) of the same molecule?
A: inactive

Q: What about the Potency (MCC-26) of the same molecule?
A: inactive

Q: And the Potency (MKL-1)?
A: inactive

Q: What about the Potency (MKL-2) of the same molecule?
A: inactive

Q: What about the Potency (UISO) of the same molecule?
A: inactive

Q: Which results are given for `CCc1ccc(C=C2SC(=S)NC2=O)cc1`?
A: max response (NIH3T3 [1]): -14.4%; Potency (MCC-13): inactive; Potency (MCC-26): inactive; Potency (MKL-1): inactive; Potency (MKL-2): inactive; Potency (UISO): inactive; Potency (WaGa): inactive

Q: For `OC[C@H]1O[C@@H](Oc2cc(O)cc(C=Cc3ccc(O)cc3)c2)[C@H](O)[C@@H](O)[C@H]1O`, which max response (NIH3T3 [1]) is on record?
A: 2.83%

Q: And the Potency (MCC-13)?
A: inactive

Q: What about the Potency (MCC-26) of the same molecule?
A: inactive

Q: What about the Potency (MKL-1) of the same molecule?
A: inactive

Q: What about the Potency (MKL-2) of the same molecule?
A: inactive

Q: What about the Potency (UISO) of the same molecule?
A: inactive

Q: What about the Potency (WaGa) of the same molecule?
A: inactive

Q: Which outcome (NIH3T3 [1]) does the source give for `COc1cc(O)c2c(c1)C(=O)c1cc(C)cc(O)c1C2=O` here?
A: inactive

Q: What about the Potency (MCC-13) of the same molecule?
A: inactive

Q: And the Potency (MCC-26)?
A: inactive

Q: And the Potency (MKL-1)?
A: inactive

Q: And the Potency (MKL-2)?
A: inactive

Q: And the outcome (NIH3T3 [2])?
A: inactive [at 17.4 µM]

Q: And the Potency (UISO)?
A: inactive

Q: And the Potency (WaGa)?
A: inactive

Q: With `O=C(Nc1ccccc1-c1cn2c(CN3CCNCC3)csc2n1)c1cnc2ccccc2n1` as the molecule, how does the Potency (NIH3T3 [1]) read?
A: 29.6 µM (active)

Q: And the outcome (HACAT)?
A: inactive

Q: And the Potency (MCC-26)?
A: 33.2 µM (active)

Q: What about the Potency (WaGa) of the same molecule?
A: inactive

Q: Which results are given for `O=c1cc(CN2CCOCC2)occ1OCCCCCSc1ccnc2cc(C(F)(F)F)ccc12`?
A: max response (NIH3T3 [1]): 0.796%; Potency (MCC-13): inactive; Potency (MCC-26): inactive; Potency (MKL-1): inactive; Potency (MKL-2): inactive

Q: Which results are given for `O=C1NC(=O)C(c2ccccc2)(c2ccccc2)N1`?
A: max response (NIH3T3 [1]): -3.65%; Potency (MCC-13): inactive; Potency (MCC-26): inactive; Potency (MKL-1): inactive; Potency (MKL-2): inactive; Potency (UISO): inactive; Potency (WaGa): inactive

Q: What does the source list for `CC#CCn1c(N2CCC[C@@H](N)C2)nc2c1c(=O)n(Cc1nc(C)c3ccccc3n1)c(=O)n2C`?
A: outcome (NIH3T3 [1]): inactive; Potency (MCC-13): inactive; Potency (MCC-26): inactive; Potency (MKL-1): inactive; Potency (MKL-2): inactive; outcome (NIH3T3 [2]): inactive; Potency (UISO): inactive; Potency (WaGa): inactive

Q: What does the source list for `CC(C)(C)OC(=O)N[C@H]1CCCCCC=C[C@@H]2C[C@@]2(C(=O)NS(=O)(=O)C2CC2)NC(=O)[C@@H]2C[C@@H](OC(=O)N3Cc4cccc(F)c4C3)CN2C1=O`?
A: max response (NIH3T3 [1]): -0.939%; Potency (MCC-13): inactive; Potency (MCC-26): inactive; Potency (MKL-1): inactive; Potency (MKL-2): inactive; Potency (UISO): inactive; Potency (WaGa): inactive

Q: `COC1CCC(N(C(=O)C2CCC(C)CC2)c2cc(C3=CCCCC3)sc2C(=O)O)CC1` (stereo not drawn) was tested. Which max response (NIH3T3 [1]) did it give?
A: -0.413%

Q: What about the Potency (MCC-13) of the same molecule?
A: inactive

Q: What about the Potency (MCC-26) of the same molecule?
A: inactive

Q: What about the Potency (MKL-1) of the same molecule?
A: inactive

Q: And the Potency (MKL-2)?
A: inactive

Q: And the Potency (UISO)?
A: inactive

Q: What about the Potency (WaGa) of the same molecule?
A: inactive

Q: Which results are given for `O=C(CCCCCCC(=O)Nc1ccccc1)NO`?
A: Potency (NIH3T3 [1]): 10.6 µM (active) and 18.7 µM (active); Potency (MCC-13): 6.68 µM (active); Potency (MCC-26): 20.9 µM (active); Potency (MKL-1): 2.99 µM (active) and 5.9 µM (active); Potency (MKL-2): 1.88 µM (active) and 3.32 µM (active); Potency (UISO): 14.8 µM (active)

Q: What does the source list for `O=C1NC(=O)C(=Cc2ccc3c(c2)OC(F)(F)O3)S1`?
A: max response (NIH3T3 [1]): -19.2%; Potency (MCC-13): inactive; Potency (MCC-26): inactive; Potency (MKL-1): inactive; Potency (MKL-2): inactive; Potency (UISO): inactive

Q: For `COc1ccc(-c2coc3cc(O)cc(O)c3c2=O)cc1`, which outcome (NIH3T3 [1]) is on record?
A: inactive

Q: What about the Potency (MCC-13) of the same molecule?
A: inactive

Q: And the Potency (MCC-26)?
A: inactive

Q: What about the Potency (MKL-1) of the same molecule?
A: inactive

Q: And the Potency (MKL-2)?
A: inactive

Q: And the outcome (NIH3T3 [2])?
A: inactive

Q: What about the Potency (UISO) of the same molecule?
A: inactive

Q: And the Potency (WaGa)?
A: inactive

Q: How did the max response (NIH3T3 [1]) turn out when `O=C(NCCN1CCOCC1)c1ccc(Cl)cc1` was run?
A: 4.53%

Q: What about the Potency (MCC-13) of the same molecule?
A: inactive

Q: And the Potency (MCC-26)?
A: inactive

Q: And the Potency (MKL-1)?
A: inactive

Q: And the Potency (MKL-2)?
A: inactive

Q: What about the Potency (UISO) of the same molecule?
A: inactive

Q: And the Potency (WaGa)?
A: inactive
